Test [1] concerns the target Thyrotropin-releasing hormone receptor (Homo sapiens) (UniProt P34981). Put plainly: qHTS assay to identify small molecule agonists of the thyrotropin-releasing hormone receptor (TRHR) signaling pathway (AID 1346891; calls by dose curve;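 further: HEK293 cells expressing TRHR with calcium dye readout; series mostly up to about 58 µM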). The gist of the method:
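In 1536-format, 1500 TRHR-Hek293 cells per well grew 18 h, took up calcium dye for 2 h at 37 °C, received compound, and were read kinetically; 15-point titrations, triplicates.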
(Quantitative high-throughput screening tests each substance at several concentrations.)

A short description of test [2]: Human pregnane X receptor (PXR) small molecule agonists, qHTS cell viability counter screen (AID 1346977). Further: nearly all actives have a fitted effect of over 50% in size. Further: potency means the concentration at half of the fitted maximal effect. A digest of the protocol: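 Readout is CellTiter-Fluor fluorescence from PXR-Luc HepG2 cells. Plated cells rested 5hr, then were treated with compounds for 24hr at 37C and 5% CO2, with reagent present during the last hour.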
A short description of test [3]: Caspase-3/7 induction in HepG2 cells by small molecules, qHTS assay (AID 1346978). Further: nearly all actives have a fitted effect of over 15% in size. The gist of the method: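 Caspase-3/7 induction was measured by Caspase-Glo 3/7 luminescence (30 min, room temperature) after a 17 hr compound exposure of wild-type HepG2 cells seeded at 2,000 per well and pre-incubated 5 hr.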
Test [4] can be described thus: Caspase-3/7 induction in CHO-K1 cells by small molecules, qHTS cell viability counter screen (AID 1346979). Further: nearly all actives have a fitted effect of over 35% in size. Further: potency means the concentration at half of the fitted maximal effect. A digest of the protocol: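 To flag cytotoxic compounds, treated CHO-K1 wild-type cells were given CellTiter-Fluor at 16hr and read fluorescently after 1hr at 37C; the caspase-3/7 luminescence was measured in these same wells.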
Test [5] can be described thus: Caspase-3/7 induction in CHO-K1 cells by small molecules, qHTS assay (AID 1346980). Further: nearly all actives have a fitted effect of over 15% in size. A digest of the protocol:
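Luminescent Caspase-Glo 3/7 read (30min, room temperature) quantified apoptosis induction. Cells were wild-type CHO-K1, treated with compound for 17hr at 37 C and 5% CO2.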

Test [6] can be described thus: Caspase-3/7 induction in HepG2 cells by small molecules, qHTS cell viability counter screen (AID 1346981). Further: nearly all actives have a fitted effect of over 30% in size. Further: potency means the concentration at half of the fitted maximal effect. The gist of the method:
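In this quantitative HTS counter screen, compounds delivered in DMSO were left on unmodified HepG2 cells for 16 hr at 37 C. Viability was then determined fluorometrically with CellTiter-Fluor, in parallel with caspase-3/7 induction in the same wells.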

In test [7] the target is Voltage-gated inwardly rectifying potassium channel KCNH2 (Homo sapiens) (UniProt Q12809). Description: Human Ether-a-go-go-Related Gene (hERG) channel small molecule antagonists: fluorescence cell-based qHTS assay (AID 1671200).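 Further: hERG-expressing U2OS cells given a thallium stimulus after FluxOR II dye loading; series mostly up to about 77 µM; nearly all actives have a fitted effect of over 50% in size.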 A digest of the protocol: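 Measured: Tl+ flux via fluorescence (480/540 nm) in hERG-expressing U2OS cells after 1 h dye loading at room temperature.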
Sequence of Voltage-gated inwardly rectifying potassium channel KCNH2 (Homo sapiens) (Q12809 whole entry, looked up): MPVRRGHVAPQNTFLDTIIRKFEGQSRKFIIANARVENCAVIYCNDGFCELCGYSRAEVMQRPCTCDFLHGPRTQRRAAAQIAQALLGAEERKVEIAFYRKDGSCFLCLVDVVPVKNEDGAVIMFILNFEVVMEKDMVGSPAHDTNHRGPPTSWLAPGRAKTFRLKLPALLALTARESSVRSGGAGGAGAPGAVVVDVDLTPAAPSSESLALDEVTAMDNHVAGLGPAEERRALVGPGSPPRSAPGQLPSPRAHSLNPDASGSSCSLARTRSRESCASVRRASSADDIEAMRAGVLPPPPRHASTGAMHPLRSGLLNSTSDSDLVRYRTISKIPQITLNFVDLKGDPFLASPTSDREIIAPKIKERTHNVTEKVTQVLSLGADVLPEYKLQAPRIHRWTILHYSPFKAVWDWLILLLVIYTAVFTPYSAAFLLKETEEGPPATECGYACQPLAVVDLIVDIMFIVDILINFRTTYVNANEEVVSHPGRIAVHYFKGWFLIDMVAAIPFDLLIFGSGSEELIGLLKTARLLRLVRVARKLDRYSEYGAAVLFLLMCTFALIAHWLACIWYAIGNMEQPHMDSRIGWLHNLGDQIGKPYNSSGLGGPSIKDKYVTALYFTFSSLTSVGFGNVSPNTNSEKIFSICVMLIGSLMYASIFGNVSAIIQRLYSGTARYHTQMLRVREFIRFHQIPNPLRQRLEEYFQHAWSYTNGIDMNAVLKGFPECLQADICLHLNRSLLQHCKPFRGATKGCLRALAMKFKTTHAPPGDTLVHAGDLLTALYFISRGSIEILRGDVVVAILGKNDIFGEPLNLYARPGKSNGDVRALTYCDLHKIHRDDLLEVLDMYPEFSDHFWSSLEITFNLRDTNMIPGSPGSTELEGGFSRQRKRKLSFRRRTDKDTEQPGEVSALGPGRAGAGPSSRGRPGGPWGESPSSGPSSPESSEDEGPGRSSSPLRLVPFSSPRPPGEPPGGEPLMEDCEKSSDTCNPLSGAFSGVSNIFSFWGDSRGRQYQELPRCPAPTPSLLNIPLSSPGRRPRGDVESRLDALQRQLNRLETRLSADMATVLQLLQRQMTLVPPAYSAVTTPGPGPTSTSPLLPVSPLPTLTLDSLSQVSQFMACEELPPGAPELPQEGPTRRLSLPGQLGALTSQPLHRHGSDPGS

For test [8], the target named is Nuclear receptor subfamily 1 group I member 2 (Homo sapiens) (UniProt O75469). Put plainly: Human pregnane X receptor (PXR) small molecule agonists, qHTS assay (AID 1346982). Further: nearly all actives have a fitted effect of over 35% in size. Further: potency means the concentration at half of the fitted maximal effect. The gist of the method: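 Reporter HepG2 cells expressing PXR-Luc are cultured in charcoal-stripped FBS (5%), treated with compounds for 24 hr at 37 C, and assayed by ONE-Glo luminescence after 30 min at room temperature.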
Sequence of Nuclear receptor subfamily 1 group I member 2 (Homo sapiens) (O75469 whole entry, looked up): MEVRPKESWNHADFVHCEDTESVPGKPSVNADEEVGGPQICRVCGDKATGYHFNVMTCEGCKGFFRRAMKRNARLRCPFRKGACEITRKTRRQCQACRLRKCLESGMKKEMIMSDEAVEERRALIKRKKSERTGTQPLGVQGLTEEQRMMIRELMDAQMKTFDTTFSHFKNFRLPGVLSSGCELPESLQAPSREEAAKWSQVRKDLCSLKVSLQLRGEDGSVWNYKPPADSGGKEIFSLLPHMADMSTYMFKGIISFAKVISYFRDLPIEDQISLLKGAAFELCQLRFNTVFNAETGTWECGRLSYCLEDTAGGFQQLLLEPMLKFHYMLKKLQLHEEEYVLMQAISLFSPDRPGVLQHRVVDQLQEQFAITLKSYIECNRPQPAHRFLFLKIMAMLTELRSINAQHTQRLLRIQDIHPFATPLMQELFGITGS

In test [9] the target is Nuclear receptor subfamily 1 group I member 2 (Rattus norvegicus) (UniProt Q9R1A7). Description: Rat pregnane X receptor (rPXR) activation by small molecules, qHTS assay (AID 1346983). Further: nearly all actives have a fitted effect of over 20% in size. To be noted: rPXR luciferase reporter cells, One-Glo luminescence, 24 h; max activation: stronger effect = higher value. The gist of the method: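 Luminescent readout (One-Glo luciferase, 30 min room temperature) followed 24 hr compound treatment at 37 C of rPXR cells plated 2,000 per well and preincubated 5hr; qHTS format with compounds delivered in DMSO.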

Test [10] concerns the target Nuclear receptor subfamily 1 group I member 2 (Homo sapiens) (UniProt O75469). Put plainly: CYP3A4 induction through human pregnane X receptor (PXR) by small molecules, qHTS assay (AID 1346984). Further: nearly all actives have a fitted effect of over 40% in size. Further: potency means the concentration at half of the fitted maximal effect. A digest of the protocol:
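Induction measured in HepG2-based DPX-2 cells co-expressing human PXR and a CYP3A4 promoter-driven luciferase. After a 24-hour compound exposure, cells received CYP3A4 luciferin substrate at 3uM final for 3 hours, and light output was then recorded.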

For test [11] the target is unchanged. Put plainly: Human pregnane X receptor (PXR) activation by small molecules, qHTS assay (AID 1346985). Further: nearly all actives have a fitted effect of over 40% in size. Further: potency means the concentration at half of the fitted maximal effect. The gist of the method: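 DPX-2 cells (HepG2 co-transfected with a PXR response element and a CYP3A4-promoter luciferase construct) were seeded at 2,000 per well, rested 5 hr at 37C, then exposed to DMSO-dissolved compounds for 24 hr. Activation was read as luciferase luminescence.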

For test [12], the target named is Acetylcholinesterase (Homo sapiens) (UniProt P22303). Put plainly: Acetylcholinesterase (AChE) small molecule antagonists: colormetric cell-based qHTS assay (AID 1347395; calls by dose curve; further: nearly all actives have a fitted effect of over 30% in size). A digest of the protocol:
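Neuroblastoma line SH-SY5Y supplied the enzyme; cells were preincubated with compound for 30 min at 37 C and 5% CO2. Acetylthiocholine with DTNB was then added for 90 min at 37 C, and thiocholine was measured by colour.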

Test [13] shares this target. Description: Acetylcholinesterase (AChE) small molecule antagonists: enzyme-based qHTS assay (AID 1347397; calls by dose curve; further: nearly all actives have a fitted effect of over 55% in size). To be noted: Potency: AChE enzyme activity inhibition. A digest of the protocol:
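Colorimetric DTNB readout of acetylthiocholine hydrolysis, 10 min at room temperature, after 30 min room-temperature exposure of 50 mU/mL recombinant human enzyme to compound; DMSO vehicle control.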

Test [14] shares this target. Put plainly: Acetylcholinesterase (AChE) small molecule antagonists: fluorescence cell-based qHTS assay (AID 1347398; calls by dose curve; further: nearly all actives have a fitted effect of over 50% in size). To be noted: Potency: AChE activity. The gist of the method: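 Cellular AChE activity read as thiocholine from acetylthiocholine hydrolysis, detected by Thiolite Green fluorescence at 490/520 nm after 40 min at room temperature. Compounds were pre-incubated 30 min at 37 C on adherent SH-SY5Y cells.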

For test [15] the target is unchanged. Description: Acetylcholinesterase (AChE) small molecule antagonists: enzyme-based qHTS assay with human liver microsomes (AID 1347399; calls by dose curve; further: nearly all actives have a fitted effect of over 60% in size). To be noted: Potency: qHTS inhibition. A digest of the protocol: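 Recombinant human AChE (50 mU/mL in the enzyme mix) and human liver microsomes (0.25 mg/mL final) were preincubated with compound and NADPH (0.25 mg/mL final) for 30 min at 37 C. Acetylthiocholine/DTNB was then added; thiocholine was read colorimetrically after 10 min at room temperature.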

For test [16], the target named is Cytochrome P450 2C19 (Homo sapiens) (UniProt P33261). Description: Cytochrome P450 Family 2 Subfamily C Member 19 (CYP2C19) small molecule antagonists: luciferase reporter qHTS assay (AID 1671197). Further: nearly all actives have a fitted effect of over 65% in size. Further: potency means the concentration at half of the fitted maximal effect. A digest of the protocol: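 P450-Glo CYP2C19 screening system; proluciferin substrate; DMSO compound stocks; 10 min RT preincubation; NADPH regeneration, 1 h at 37C; luciferin detection reagent, 20 min RT; luminescence as RLU.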
Sequence of Cytochrome P450 2C19 (Homo sapiens) (P33261 whole entry, looked up): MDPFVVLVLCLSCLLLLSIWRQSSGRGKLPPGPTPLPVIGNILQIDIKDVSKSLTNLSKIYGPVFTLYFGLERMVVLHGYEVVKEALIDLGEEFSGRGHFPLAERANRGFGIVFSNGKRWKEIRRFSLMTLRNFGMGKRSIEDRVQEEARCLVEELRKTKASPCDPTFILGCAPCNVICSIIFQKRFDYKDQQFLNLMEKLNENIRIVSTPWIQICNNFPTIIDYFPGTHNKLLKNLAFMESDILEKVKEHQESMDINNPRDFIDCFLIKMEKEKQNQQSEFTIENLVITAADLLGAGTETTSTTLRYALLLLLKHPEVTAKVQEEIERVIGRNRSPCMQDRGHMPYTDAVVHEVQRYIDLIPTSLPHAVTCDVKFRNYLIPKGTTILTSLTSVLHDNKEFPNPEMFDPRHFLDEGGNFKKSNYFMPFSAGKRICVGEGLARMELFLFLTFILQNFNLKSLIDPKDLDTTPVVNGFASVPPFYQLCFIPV
In general terms: In a reporter assay the amount or activity of a reporter protein is the signal.

The target in test [17] is Cytochrome P450 2C9 (Homo sapiens) (UniProt P11712). Description: Cytochrome P450 Family 2 Subfamily C Member 9 (CYP2C9) small molecule antagonists: luciferase reporter qHTS assay (AID 1671198). Further: nearly all actives have a fitted effect of over 50% in size. Further: potency means the concentration at half of the fitted maximal effect. A digest of the protocol: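 Enzyme-substrate mix preincubated with compound 10 min at room temperature; reaction started with NADPH regeneration solution, 1 h 37C. Luminescent luciferin product read after 20 min detection reagent.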
Sequence of Cytochrome P450 2C9 (Homo sapiens) (P11712 whole entry, looked up): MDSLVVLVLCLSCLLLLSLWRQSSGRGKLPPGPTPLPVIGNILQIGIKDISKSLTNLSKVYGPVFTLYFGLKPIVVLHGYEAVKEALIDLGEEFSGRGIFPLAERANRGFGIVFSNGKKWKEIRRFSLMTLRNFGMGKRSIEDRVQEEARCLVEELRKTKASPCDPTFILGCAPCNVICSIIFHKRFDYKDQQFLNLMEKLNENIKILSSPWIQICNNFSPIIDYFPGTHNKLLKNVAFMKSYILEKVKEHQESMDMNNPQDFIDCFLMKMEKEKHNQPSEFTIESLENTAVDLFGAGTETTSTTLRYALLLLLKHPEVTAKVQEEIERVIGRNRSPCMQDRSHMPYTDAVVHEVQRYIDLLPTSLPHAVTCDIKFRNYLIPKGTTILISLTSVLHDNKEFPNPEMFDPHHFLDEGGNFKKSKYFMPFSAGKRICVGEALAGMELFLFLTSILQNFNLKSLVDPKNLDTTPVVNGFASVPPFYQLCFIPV

In test [18] the target is Cytochrome P450 1A2 (Homo sapiens) (UniProt P05177). Put plainly: Cytochrome P450 Family 1 Subfamily A Member 2 (CYP1A2) small molecule antagonists: luciferase reporter qHTS assay (AID 1671199). Further: nearly all actives have a fitted effect of over 50% in size. Further: potency means the concentration at half of the fitted maximal effect. The gist of the method:
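Steps: enzyme-substrate mix dispensed; test compounds and furafylline control pinned in; 10 min room temperature; NADPH regeneration solution added, 1 h; reaction stopped with luciferin detection reagent; luminescence read after 20 min.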

Test [19] has as its target Cytochrome P450 3A4 (Homo sapiens) (UniProt P08684). Put plainly: Cytochrome P450 Family 3 Subfamily A Member 4 (CYP3A4) small molecule antagonists: luciferase reporter qHTS assay (AID 1671201). A digest of the protocol:
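Setup: enzyme-substrate mix, compound pin transfer, 10 min RT. Reaction: NADPH regeneration solution, 1 h RT. Readout: detection reagent stops turnover, luminescence measured after 20 min, expressed in relative luminescence units.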

Test [20] has as its target Cytochrome P450 2D6 (Homo sapiens) (UniProt P10635). Put plainly: Cytochrome P450 Family 2 Subfamily D Member 6 (CYP2D6) small molecule antagonists: luciferase reporter qHTS assay (AID 1671196). Further: nearly all actives have a fitted effect of over 50% in size. Further: potency means the concentration at half of the fitted maximal effect. The gist of the method: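 Test chemicals meet CYP2D6 plus proluciferin substrate (10 min, RT); NADPH regenerating solution then drives turnover for 1 h. Detection reagent halts the reaction; luminescence measured after 20 min.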

Records with an inconclusive call do not appear. Calls of active or inactive are those of the source. Unless noted, the call rests on the fitted dose curve; in most records, active means well fitted curve in the direction sought with a large enough effect in the repeat runs; inconclusive means weak or mixed curves; inactive means no such curve, though single readings can be large; an effect the other way counts as inactive or inconclusive.
On the % scale 0 is the no-effect control and ±100 the full control effect.

Sequence of Cytochrome P450 3A4 (Homo sapiens) (P08684 whole entry, looked up): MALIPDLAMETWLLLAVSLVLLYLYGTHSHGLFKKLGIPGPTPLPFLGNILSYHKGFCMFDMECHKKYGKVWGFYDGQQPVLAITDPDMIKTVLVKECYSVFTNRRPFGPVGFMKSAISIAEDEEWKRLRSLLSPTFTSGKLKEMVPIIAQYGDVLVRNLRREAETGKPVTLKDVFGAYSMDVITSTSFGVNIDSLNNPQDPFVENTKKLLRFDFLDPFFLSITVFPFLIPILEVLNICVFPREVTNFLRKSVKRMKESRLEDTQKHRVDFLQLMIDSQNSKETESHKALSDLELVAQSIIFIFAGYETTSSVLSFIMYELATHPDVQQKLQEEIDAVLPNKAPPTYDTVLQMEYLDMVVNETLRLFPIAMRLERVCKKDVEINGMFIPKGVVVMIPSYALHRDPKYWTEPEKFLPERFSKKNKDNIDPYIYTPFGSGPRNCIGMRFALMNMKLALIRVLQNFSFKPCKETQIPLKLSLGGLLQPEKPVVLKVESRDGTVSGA
Sequence of Cytochrome P450 2D6 (Homo sapiens) (P10635 whole entry, looked up): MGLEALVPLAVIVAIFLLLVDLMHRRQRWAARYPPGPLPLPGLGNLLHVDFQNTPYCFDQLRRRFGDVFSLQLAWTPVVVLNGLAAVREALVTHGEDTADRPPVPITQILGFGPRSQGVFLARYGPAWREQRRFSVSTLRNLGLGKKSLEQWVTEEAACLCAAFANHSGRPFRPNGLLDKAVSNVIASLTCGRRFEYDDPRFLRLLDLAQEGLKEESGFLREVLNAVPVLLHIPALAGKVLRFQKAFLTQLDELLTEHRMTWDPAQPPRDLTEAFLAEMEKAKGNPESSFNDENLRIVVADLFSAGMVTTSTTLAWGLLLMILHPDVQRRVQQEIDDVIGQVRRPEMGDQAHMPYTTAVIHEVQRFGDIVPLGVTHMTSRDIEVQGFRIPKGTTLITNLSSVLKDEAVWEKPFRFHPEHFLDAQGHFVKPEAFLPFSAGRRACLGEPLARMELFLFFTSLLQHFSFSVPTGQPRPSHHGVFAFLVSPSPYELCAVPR
Sequence of Acetylcholinesterase (Homo sapiens) (P22303 whole entry, looked up): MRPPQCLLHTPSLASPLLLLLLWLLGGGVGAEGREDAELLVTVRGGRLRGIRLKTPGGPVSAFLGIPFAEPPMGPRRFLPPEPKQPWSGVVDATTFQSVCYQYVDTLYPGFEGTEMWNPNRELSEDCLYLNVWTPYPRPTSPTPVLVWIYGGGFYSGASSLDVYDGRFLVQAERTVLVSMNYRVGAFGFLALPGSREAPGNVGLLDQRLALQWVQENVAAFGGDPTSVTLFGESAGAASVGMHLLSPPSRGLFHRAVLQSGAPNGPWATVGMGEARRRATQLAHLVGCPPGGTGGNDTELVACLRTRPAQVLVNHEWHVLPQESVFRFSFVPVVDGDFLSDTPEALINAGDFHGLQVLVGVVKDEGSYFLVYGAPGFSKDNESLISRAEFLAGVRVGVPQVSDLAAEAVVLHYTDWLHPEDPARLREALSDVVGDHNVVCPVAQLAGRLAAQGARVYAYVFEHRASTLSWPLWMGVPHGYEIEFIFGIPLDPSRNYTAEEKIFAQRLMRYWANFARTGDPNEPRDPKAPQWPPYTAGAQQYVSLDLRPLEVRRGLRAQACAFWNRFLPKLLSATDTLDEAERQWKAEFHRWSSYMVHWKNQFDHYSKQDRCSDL
Sequence of Cytochrome P450 1A2 (Homo sapiens) (P05177 whole entry, looked up): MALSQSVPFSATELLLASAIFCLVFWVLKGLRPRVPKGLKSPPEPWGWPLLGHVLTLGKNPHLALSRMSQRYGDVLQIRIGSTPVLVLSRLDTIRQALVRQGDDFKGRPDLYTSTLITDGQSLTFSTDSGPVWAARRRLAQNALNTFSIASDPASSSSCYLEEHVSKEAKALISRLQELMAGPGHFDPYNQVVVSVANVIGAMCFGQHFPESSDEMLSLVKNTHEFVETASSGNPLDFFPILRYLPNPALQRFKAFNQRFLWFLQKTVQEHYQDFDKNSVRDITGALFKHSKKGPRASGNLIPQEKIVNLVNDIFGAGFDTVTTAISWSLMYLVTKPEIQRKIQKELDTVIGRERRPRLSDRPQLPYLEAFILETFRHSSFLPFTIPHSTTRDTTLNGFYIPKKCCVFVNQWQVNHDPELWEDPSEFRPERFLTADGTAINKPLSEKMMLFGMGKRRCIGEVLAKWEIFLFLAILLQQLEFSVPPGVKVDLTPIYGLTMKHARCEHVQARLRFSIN

Regarding `C[C@@H]1CC[C@H]2[C@@H](C)C(=O)O[C@@H]3O[C@@]4(C)CC[C@@H]1[C@]32OO4`, the Potency entry in [1], in test [2], in test [3], in test [5], in test [6] and in [7] was “inactive” throughout. Also, the Potency in [4] was 4.22 µM (active).

As to `O=[N+]([O-])c1ccc(F)c([N+](=O)[O-])c1`, the Potency entry in test [1], in test [3], in test [8], in test [10], in test [11] and in test [12] was “inactive” each time. In addition, the Potency result in test [13], in [14], in test [15], in test [16], in test [18] and in test [7] was “inactive” each time. Further, in test [19], the Potency entry was “inactive”. Besides, the Potency in test [2] was 27.6 µM (active); in [4], 24.6 µM (active); in test [6] it was 27.6 µM (active); in test [17], 32 µM (active). The max activation in [9] was -9.38% (inactive).

On to `CCOc1ccc(C(C)(C)COCc2cccc(Oc3ccccc3)c2)cc1`, for which the Potency entry in test [1], in [2], in test [3], in test [4], in test [6] and in test [12] was “inactive” in each case. The Potency result in test [13], in test [14], in test [15], in test [7] and in test [19] was “inactive” in each case. In addition, the Potency is 35.6 µM (active) in test [20], 17.8 µM (active) in test [16] and 6.33 µM (active) in test [17].

Take `ClCCCCBr`: the Potency result in test [1], in test [2], in [3], in test [4], in test [6] and in test [8] was “inactive” in each case. Moreover, the Potency result in test [12], in test [13], in test [14], in [20], in test [16] and in test [17] was “inactive” each time. Further, the Potency entry in [18] and in test [19] was “inactive” each time.

In the case of `CCC(COC(=O)c1cc(OC)c(OC)c(OC)c1)(c1ccccc1)N(C)C` (stereo unspecified), the Potency result in [1], in test [2], in [3], in [5], in test [6] and in [12] was “inactive” in each case. Besides, the Potency entry in [13], in [15] and in test [18] was “inactive” in each case. The Potency in test [8] is 29.8 µM (active); in test [10], 15.8 µM (active); in test [11], 25.1 µM (active); in test [20], 0.55 µM (active); in test [16], 24.5 µM (active); in test [17], 15.5 µM (active). The max activation in test [9] is -1.12% (inactive).

With `CC(=O)C(C)(C)C`, the Potency result in test [1], in [2], in test [3], in test [5], in test [6] and in test [8] was “inactive” throughout. The Potency entry in test [12], in test [13], in test [14], in test [15], in test [20] and in test [16] was “inactive” in each case. The Potency entry in [17], in test [7] and in test [19] was “inactive” each time. Moreover, the Potency in [18] is 37 µM (active).

Take `O=Cc1ccc(Cl)cc1Cl`: the Potency result in test [1], in test [2], in test [3], in test [4], in test [6] and in test [8] was “inactive” throughout. Also, the Potency result in [12], in test [13], in test [14], in test [15], in test [20] and in [16] was “inactive” in each case. Moreover, the Potency entry in test [17], in [18], in [7] and in [19] was “inactive” in each case.

The values above are taken from PubChem BioAssay (Tox21).
